# Assay results as given in PubChem BioAssay (NCI).
# Compounds without any hit were thinned out: in the full panel of roughly 79,000, 15% have a hit. Unmarked numbers belong to inactive results. No stated cut-off is given here; in the data, active means growth inhibition above about 70%; inactive means the rest.
# Test: NCI Yeast Anticancer Drug Screen. Data for the bub3 strain (AID 167)
# Conditions: S. cerevisiae bub3 mutant strain, at 50.0 µM, active compounds read high
# Procedure, shortened: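 Compounds were applied to a genetically altered yeast strain carrying a cell-cycle control defect. Growth inhibition was scored against vehicle-treated controls.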
row,Compound,growth inhibition
1,CC(C)(C)c1ccc(SCC#CCOc2ccc(Cl)cc2)cc1,-7.3%
2,COc1cc(/C=C/c2ccc([N+](=O)[O-])cc2[N+](=O)[O-])ccc1O,9.25%
3,CC12CCC(/C(=N/O)C1=O)C2(C)C (stereo not drawn),-1.8%
4,O=C(O)c1cc(-c2ccccc2Cl)nc2cc3ccccc3cc12,-6.05%
5,CCOC(=O)c1ccc(NC(=S)NCc2cccnc2)cc1,22.2%
6,Cc1ccc(/C=N/NS(=O)(=O)c2ccc(/C=C3\NC(=O)NC3=O)cc2)cc1,-41.2%
7,CC(=Nc1ccc(Cl)c(Cl)c1)c1ccncc1,2.1%
8,CCCCCCCCCCCCCCCCCCCOc1ccc(OCCCCCCCC)cc1,3.4%
9,COc1cc(OC)c2nccc(NCCCN(C)C)c2c1[N+](=O)[O-],-3.4%
10,CC12CCc3ccccc3C1=NNC(=O)C2 (stereo not drawn),-5.85%
11,CC(CNC(N)=O)(CNC(N)=O)c1ccccc1,-0.45%
12,C(=C\c1ccccc1)/Cn1nc(-c2ccccc2)nc1-c1cnccn1,-39.4%
13,O=C(CCCC(=O)N/N=C/c1ccc(Cl)cc1)N/N=C\c1ccc(Cl)cc1,-1.65%
14,CCCC(O)C(C)N (stereo not drawn),-2.25%
15,N#CC(C#N)=C(N)/C(C#N)=C/c1ccc2[nH]ccc2c1,-26.6%
16,Nc1ccc(OCC(O)CN2CCN(c3ccccc3)CC2)cc1 (stereo not drawn),10.6%
17,O=COCCO,1.75%
18,COc1cccc(C2c3cc4c(cc3OC(N3CCCC3)C2C)OCO4)c1O (stereo not drawn),12.3%
